Assay outcomes deposited in PubChem BioAssay by National Center for Advancing Translational Sciences (NCATS).
nsP2pro inh – Primary qHTS for inhibitors of NSP2Pro chikungunya virus (CHIKV); FRET peptide cleavage, nsP2pro, fluorescence 1 h; AID 1964107, 2024; 1.1% of 31,000 active; Potency, µM (titrated, usually from 24.9 µM), for the others: at the highest dose activity change, negative = inhibition, most hits filed as inhibitors; Polyprotein P1234 (Chikungunya virus (strain S27-African prototype)), Q8JUX6; note: nearly all actives have a fitted effect of over 60% in size
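Enzyme 150 nM, substrate 2.5 uM (both final); Tris-HCl 10 mM pH 8.0 + 0.01% Tween 20; cpd up to 25 uM, 7 pts; 15 min preinc., 1 h RT; fluorescence ex 525/em 598.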
CHIKV nsP2 cell – Secondary cell base assay for inhibitors of NSP2Pro Chikungunya virus (CHIKV); AID 1964100, 2024; 10% of 450 active; shares compounds with nsP2pro inh; Potency, µM (series often up to 51.1 µM), for the others: at the top dose activity change, negative = inhibition, actives largely listed as inhibitors; cell-based CHIKV nsP2 protease reporter assay; note: nearly all actives have a fitted effect of over 70% in size
CHIKV NSP2 FL – Selectivity profile for inhibitors of NSP2Pro chikungunya virus (CHIKV): Full length NSP2 enzyme counterscreen (CHIKV-NSP2). shares compounds with nsP2pro inh. Full-length CHIKV NSP2 protease enzymatic counterscreen. Potency, µM (top dose mostly 50.7 µM), without a hit: at the top dose activity change, negative = inhibition, most hits filed as inhibitors. 39% of 410 active. AID 1964101, 2024; note: nearly all actives have a fitted effect of over 65% in size
Furin counterscr – Selectivity profile for inhibitors of NSP2Pro chikungunya virus (CHIKV): Human furin counterscreen. Recombinant human furin enzymatic counterscreen, fluorogenic substrate. 6% of 410 active. shares compounds with nsP2pro inh. Potency, µM (top dose mostly 50.6 µM), without a hit: top-dose activity change, negative = inhibition, hits mostly inhibitors
NS23 peptide cs – Selectivity profile for inhibitors of NSP2Pro chikungunya virus (CHIKV): Endogenous NS2/3 peptide Counterscreen | shares compounds with nsP2pro inh | 34% of 410 active | Purified CHIKV nsP2 protease, endogenous NS2/3 peptide cleavage | Potency, µM (doses to about 51 µM), for the others: at the highest dose activity change, negative = inhibition, most hits filed as inhibitors; note: nearly all actives have a fitted effect of over 55% in size
Papain counter – Selectivity profile for inhibitors of NSP2Pro chikungunya virus (CHIKV): Papain Counterscreen; purified papain protease activity, enzymatic inhibition; 5% of 410 active; shares compounds with nsP2pro inh; Potency, µM (highest dose often 51 µM), inactives show top-dose activity change, negative = inhibition, actives largely listed as inhibitors
nsP2pro confirm – Confirmatory qHTS for inhibitors of NSP2Pro chikungunya virus (CHIKV); shares compounds with nsP2pro inh; CHIKV nsP2 protease enzymatic activity, qHTS; Potency, µM (titrated, usually from 25.5 µM), for inactives: at the highest dose activity change, negative = inhibition, usual class: inhibitors; 43% of 410 active; AID 1964105, 2024; note: nearly all actives have a fitted effect of over 75% in size
HCV NS3 4A cs – Selectivity profile for inhibitors of NSP2Pro chikungunya virus (CHIKV): NS34A-HCV Counterscreen; Potency, µM (titrated, usually from 50.9 µM), hits mostly inhibitors; HCV NS3/4A protease biochemical counterscreen; shares compounds with nsP2pro inh; 20% of 410 active; note: nearly all actives have a fitted effect of over 55% in size
The depositor's hits bear a star; i = inactive; u = inconclusive; [ ] = another dose, or the depositor's remark. Only a selection was taken, and hits are over-represented in it overall. Calls come from the whole dose curve. % is set by controls: 0 for no effect and ±100 for the full control effect; potency is the fitted concentration of half-maximal effect.

SMILES | nsP2pro inh | others
Cn1ccc(C(=O)NCc2nnc3n2C(C(=O)NCC2CC2)CC3)n1 (centres undefined) | 7.9µM* | CHIKV nsP2 cell=10%;CHIKV NSP2 FL=u;Furin counterscr=-6%;NS23 peptide cs=u;Papain counter=3%;nsP2pro confirm=u;HCV NS3 4A cs=11µM*
CCOC(=O)c1ccc(-c2ccc3ncnc(NCc4ccc(C)o4)c3c2)o1 | -3%
COc1ccc(C(=O)Nc2cnc(-c3ccc(Cl)cc3)nc2)cc1 | -1%
Cc1nc(-c2cccs2)cc([C@H]2CN3CC[C@H]2C[C@@H]3COC(=O)NC2CCCCC2)n1 | 6%
NC(N)=NCCC[C@@H](N)C(=O)N[C@@H](CCCN=C(N)N)C(=O)N1CCC[C@H]1C(=O)N1C[C@H](O)C[C@H]1C(=O)NCC(=O)N[C@@H](Cc1cccs1)C(=O)N[C@@H](CO)C(=O)N1Cc2ccccc2C[C@@H]1C(=O)N1[C@H](C(=O)N[C@@H](CCCN=C(N)N)C(=O)O)C[C@@H]2CCCC[C@@H]21 | -1%[10 µM]
CCn1ccn2c(-c3ccccc3)nc(C)c2c1=O | i
COc1ccc(C(=O)N2CCC(C(=O)Nc3ccc(Cl)cc3)CC2)cc1 | -16%
C=C1CC[C@@H](O)[C@]2(C)CC[C@H]3C(=C)C(=O)O[C@@H]3[C@@H]12 | 12%
CC(C)=CCC[C@](C)(O)[C@H]1CC[C@@]2(C)[C@H]1[C@@H](O)CC1[C@@]3(C)CC[C@@H](O[C@@H]4O[C@H](CO)[C@@H](O)[C@H](O)[C@H]4O)C(C)(C)C3CC[C@]12C (some centres undefined) | 18%
Cn1nnnc1Sc1ncnc2scc(Br)c12 | i
CC(C)(C)n1cnc2cc(C(=O)N3CCCCC3)ccc21 | 4%
O=S(=O)(Nc1ccc2ccccc2c1)c1ccc(NCc2cccc(Cl)c2O)cc1 | 4%
COc1ccccc1NC(=O)C1=C(C)Nc2ncnn2C1c1ccccc1C(=O)O (centres undefined) | -15%
O=C1c2ccccc2NC(c2ccccc2O)N1Cc1ccccc1 (centres undefined) | -5%
COCC(=O)N[C@@H]1CCC[C@@H](C(=O)NC2CC2)CC(=O)N(C)C1 | i
COc1ccc(CC(C)(C)NC[C@H](O)c2cc(O)cc3c2OCC(=O)N3)cc1 | -5%
CCc1ccc(S(=O)(=O)Nc2cnccc2C(=O)Nc2nc(-c3ccccc3)cs2)cc1 | i
Cc1ccc(-c2cc(C(=O)Nc3ccc(S(N)(=O)=O)cc3)c3ccccc3n2)cc1C | -23%
O=C(CC1C(=O)NCCN1Cc1ccoc1)NCc1nnc2n1CCCCC2 (centres undefined) | -25%
CN1CCc2cccc3c2[C@H]1Cc1ccc(O)c(O)c1-3 | 3.1µM* | CHIKV nsP2 cell=u;CHIKV NSP2 FL=26µM*;Furin counterscr=23µM*;NS23 peptide cs=16µM*;Papain counter=14%;nsP2pro confirm=5µM*;HCV NS3 4A cs=i
COc1cc(N2CCN(C(=S)Nc3cc(C)cc(C)n3)CC2)cc(C(F)(F)F)c1 | -13%
CC1=C2C[C@@]3(C)C(CCC[C@@H]3C)C(O)C2OC1=O (some centres undefined) | 9.9µM* | CHIKV nsP2 cell=-11%;CHIKV NSP2 FL=13µM*;Furin counterscr=-2%;NS23 peptide cs=u;Papain counter=u;nsP2pro confirm=7.1µM*;HCV NS3 4A cs=i
CN(C)C1(CNC(=O)c2ccc(OC3CCN(C(=O)C4CC4)CC3)cc2)CCCCC1 | u | CHIKV nsP2 cell=-10%;CHIKV NSP2 FL=4%;Furin counterscr=-1%;NS23 peptide cs=u;Papain counter=-2%;nsP2pro confirm=16%;HCV NS3 4A cs=i
CCOC(=O)c1ccc2nc(C)cc(Nc3cccc(C(=O)O)c3)c2c1 | 0%
